Results filed as inconclusive are left out. Unmarked numbers belong to inactive results. Calls of active or inactive are those of the source. Calls come from the whole dose curve; as a rule, active = well fitted inhibition curve with a large enough effect; inconclusive = small, poorly fitted or top-dose-only effect; inactive = no such curve, though single readings can be large or run the other way. Where a SMILES comes first, the peptide text is derived from it. [ ]: non-standard residue; d: D form. ξ: configuration not given here. ξPhe(βξ-Me) = CC(c1ccccc1)C(N)C(=O)O; GABA = NCCCC(=O)O
% is set by controls: 0 for no effect and ±100 for the full control effect; potency is the fitted concentration of half-maximal effect.

The first experiment deals with Zika virus NS2B-NS3 protease (unlinked complex). Put plainly: Primary screen GU Rhodamine qHTS for Zika virus inhibitors: Unlinked NS2B-NS3 protease assay (AID 1347159). Note: nearly all actives have a fitted effect of over 60% in size. As to conditions: Recombinant ZIKV NS2B-NS3 protease, Rhodamine110 substrate fluorescence; series mostly up to 107 µM; activity change, negative = inhibition: at the top concentration. The method, boiled down:
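In dose–response format, inhibition of unlinked protease (25 nM) was measured with 1.5 microM bis-peptide Rhodamine110 substrate. Aprotinin served as the intraplate control.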
Consider `C/C=C/C=C/C(CC(=O)O)Nc1ccc(C=O)cc1` (centres undefined), for which the Potency is 11.2 µM (active).
Same read-out and setting: in the case of `CC1=C2C(=O)O[C@@H](c3ccoc3)[C@]2(C)CCC1` it was “inactive”.
In the case of `C[C@@H]1CCC2C(C)(C)[C@H](O)CC[C@]2(C)[C@@]12Cc1c(O)cc3c(c1O2)CN(CCO)C3=O` (some centres undefined), the “activity change, negative = inhibition” value was -9.37% [at 57.1 µM].
Still for that read-out and setting: as for `C[C@@H]1CC[C@]2(C(=O)O[C@@H]3O[C@H](CO)[C@@H](O)[C@H](O)[C@H]3O)CC[C@]3(C)C(=CCC4[C@@]5(C)C[C@@H](O)[C@H](O)C(C)(C)C5CC[C@]43C)C2[C@]1(C)O` (some centres undefined), the figure is 25.6% [at 32.5 µM]; as for `C=C1[C@@H]2CC[C@@]3(C)[C@H](c4ccoc4)OC(=O)C[C@]13O[C@H]1CC(=O)C(C)(C)[C@H](CC(=O)OC)[C@]12C`, 7.64% [at 57.1 µM]; as for `CCOC(=O)[C@H](CCc1ccccc1)N[C@@H](C)C(=O)N1C2CCCCC2C[C@H]1C(=O)O` (some centres undefined), 1.65%.
Same read-out and setting: as for `CC(=O)O[C@H]1CC[C@@]2(CI)C(=CC[C@@H]3[C@@H]2CC[C@]2(C)[C@@H]([C@H](C)CCCC(C)C)CC[C@@H]32)C1`, the figure is 13.5% [at 19.1 µM].
Same read-out and setting: as for `CC1(C)C(O)CCC2(C)C1C(O)C=C1COC(=O)C12O` (centres undefined), the figure is 24.2%; as for `CC(C)(O)/C=C1/C(=O)C(C)(C)C(=O)C(C)(C)C1(O)O[C@@H]1O[C@H](COC(=O)c2cc(O)c(O)c(O)c2)[C@@H](O)[C@H](O)[C@H]1O` (some centres undefined), -2.63% [at 32.5 µM].
In the case of `CC1(C)CC2C3=CCC4C5(C)CCC(OC6OC(CO)C(O)C(OC7OC(CO)C(O)C(OC8OC(CO)C(O)C(OC9OC(COC%10OC(CO)C(O)C(O)C%10O)C(O)C(O)C9O)C8O)C7O)C6O)C(C)(C)C5CCC4(C)C3(C)CCC2(C(=O)O)CC1O` (centres undefined), the activity change, negative = inhibition is -21.5% [at 19.1 µM].
Consider `O=C(O)C[C@@H](NC(=O)c1cc(-c2ccc(-c3ccncc3)cc2)cs1)c1ccccc1`, for which the Potency is 15.8 µM (active).
For the molecule `CCOc1nc2cccc(C(=O)O)c2n1Cc1ccc(-c2ccccc2-c2noc(=O)[nH]2)cc1`, the “activity change, negative = inhibition” value is -10.6%.

Another experiment has as its system Zika virus NS2B-NS3 protease (linked construct). The experiment in a line: Primary screen NINDS Rhodamine qHTS for Zika virus inhibitors (AID 1347160). Note: nearly all actives have a fitted effect of over 55% in size. As to conditions: purified NS2B-NS3 protease, Rhodamine110 substrate fluorescence; series mostly up to 57.1 µM; activity change, negative = inhibition: at the top concentration. The method, boiled down: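 Each compound, titrated, sat 15 min with 25 nM linked protease before 1.5 microM Rhodamine110 substrate went in. Fluorescence gain over the next 15 min, in pH 8.0 Tris with Tween 20, gave Hill-fitted curves.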
On the technique in general: qHTS replaces the single test concentration by a dilution series.
For `C/C=C/C=C/C(CC(=O)O)Nc1ccc(C=O)cc1` (centres undefined), the Potency is 49.3 µM (active).
For `CC(c1c[nH]c2ccccc12)C(O)C(=O)O` (centres undefined), the “activity change, negative = inhibition” value was -27.6%.
Still for that read-out and setting: in the case of `COC(=O)c1ccc(O[C@@H]2O[C@H](CO)[C@@H](O)[C@H](O)[C@H]2O)c(OC)c1` it was -16.3% [at 33.1 µM].
`COc1ccc([C@@H]2N[C@H](C(=O)O)Cc3c2[nH]c2ccccc32)cc1CN1CCN(c2ccccc2F)CC1`: the “activity change, negative = inhibition” value was 24.9%.
Still for that read-out and setting: as for `C[C@@H]1CCC2C(C)(C)[C@H](O)CC[C@]2(C)[C@@]12Cc1c(O)cc3c(c1O2)CN(CCO)C3=O` (some centres undefined), the figure is -4.55% [at 33.1 µM].
Still for that read-out and setting: as for `CC1CCC2(O1)C(C)(C)CC(O[C@@H]1O[C@H](CO[C@@H]3OC[C@](O)(CO)[C@H]3O)[C@@H](O)[C@H](O)[C@H]1O)CC2(C)O` (some centres undefined), the figure is -26.5% [at 33.1 µM].
Turning to `COC(=O)CC[C@@H](C)[C@H]1CC[C@H]2[C@@H]3CC(=O)[C@H]4C[C@H](OC(C)=O)CC[C@]4(C)[C@H]3CC[C@]12C`, the molecule was classed as inactive.
`CC1=C(CC(=O)O)c2cc(F)ccc2C1=Cc1ccc(S(C)(=O)=O)cc1`: the “activity change, negative = inhibition” value was 19.3%.
The same measure, in the same setting: in the case of `CC1(C)C(=O)C(C)(C)c2cc(C(=O)Nc3ccc(C(=O)O)cc3)ccc21` it was -4.75%; in that of `C=C[C@@]1(C)CC(=O)C2[C@](C)(O1)[C@@H](OC(C)=O)[C@@H](O)[C@H]1C(C)(C)CCC[C@]21C` (some centres undefined), 6.34% [at 15.1 µM].
On the same count and under the same terms, as for `CCC(C)/C=C(C)/C=C/C1=CC2=C(Cl)C(=O)C(C)(OC(C)=O)C(=O)C2=CN1CCCC(=O)O` (centres undefined), the figure is -1.23% [at 33.1 µM].
On the same count and under the same terms, as for `CC(C)CC1NC(=O)C(C(C)c2ccccc2)NC(=O)C(C(C)C)NC(=O)C(C)NC(=O)CCCNC(=O)C(Cc2c[nH]c3ccccc23)NC(=O)C(C)NC1=O` (stereo not drawn) (cyclo([GABA]AV[ξPhe(βξ-Me)]LAW); configuration not given here), the figure is -18% [at 15.1 µM]; as for `C[C@@H]1CC[C@]2(C(=O)O[C@@H]3O[C@H](CO)[C@@H](O)[C@H](O)[C@H]3O)CC[C@]3(C)C(=CCC4[C@@]5(C)C[C@@H](O)[C@H](O)C(C)(C)C5CC[C@]43C)C2[C@]1(C)O` (some centres undefined), 7.22% [at 15.1 µM].
Consider `CC1CCCC2OC2C(=O)c2c(O)cc(O)cc2CC(=O)O1` (centres undefined), for which the molecule was classed as inactive.
As for `C/C(=C\CO)CC/C=C(\C)C(=O)O[C@H]1[C@H](OC2OC=C(C(=O)O)C3CCC(C)(O)C23)O[C@H](CO)[C@@H](O)[C@@H]1O` (some centres undefined), the “activity change, negative = inhibition” value was -17.3% [at 33.1 µM].
Same read-out and setting: in the case of `O=C(O)C[C@H]1CCC(=O)[C@@H]1C/C=C\CCOC1OC(CO)C(O)C(O)C1O` (some centres undefined) it was -2.13% [at 33.1 µM]; in that of `C[C@@H]1O[C@@H](O[C@H]2[C@H](O[C@H]3[C@H](O[C@H]4CC[C@@]5(CO)C(CC[C@]6(C)C5CC=C5C7CC(C)(C)C[C@@H](O)[C@]7(C)CC[C@]56C)C4(C)C)O[C@H](C(=O)O)[C@@H](O)[C@@H]3O)OC[C@@H](O)[C@@H]2O)[C@H](O)[C@H](O)[C@H]1O` (some centres undefined), -8.64% [at 15.1 µM].

Source of the values: PubChem BioAssay (NCATS).
